Compounds with a hit are over-represented: about 3.4% of the library has one in this group of screens.
PGC1a acetyl inh = lowers PGC1a acetylation signal in U2OS cells | hit rate 0.17% among 350,000 | AlphaScreen anti-acetyl-lysine; with virally co-expressed GCN5 acetyltransferase | inhibition, % at 15.6 µM;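 active = every replicate shows inhibition of at least 40%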
SIRT5 inh = sirtuin-5 (human) deacylase inhibition; Q9NXA8; Purified SirT5, succinyl-peptide AMC, trypsin-coupled fluorescence; inhibition, % at 15 µM; hit rate 1.1% among 330,000; AID 652115; in the data active = inhibition above about 15%
Target sequence (Q9NXA8 whole entry, looked up): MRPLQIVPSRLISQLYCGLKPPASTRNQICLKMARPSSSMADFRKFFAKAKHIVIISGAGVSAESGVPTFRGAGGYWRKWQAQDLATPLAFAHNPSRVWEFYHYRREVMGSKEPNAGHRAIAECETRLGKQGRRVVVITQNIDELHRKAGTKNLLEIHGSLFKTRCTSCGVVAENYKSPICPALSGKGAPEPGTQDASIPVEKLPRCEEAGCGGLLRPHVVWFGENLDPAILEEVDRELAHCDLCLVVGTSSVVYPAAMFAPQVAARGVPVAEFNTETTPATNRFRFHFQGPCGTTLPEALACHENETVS
EWS-Fli block = blocks EWS/Fli oncoprotein-driven transcription; A673 NR0B1-luciferase reporter, viability-normalised; hit rate 0.67% among 350,000; inhibition, % at 12.6 µM; AID 651661;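 active = mean inhibition of at least 50% after viability correction, with every replicate also passing that limit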;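 note: firefly luciferase signal divided by Alamar Blue viability fluorescence both relative to DMSO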
rRNA inh HTS = selective bacterial rRNA inhibition in E. coli. E. coli WT GFP vs humanized-ribosome RFP mutants, fluorescence, 24 h; hits give low values; DMSO median 0, no signal -100. AID 720706. GFP signal change (wild-type ribosome), % (test concentration not listed). hit rate 1.6% among 350,000;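 active = significant combined selectivity score with lowered wild-type GFP, culture density cut under 30%, mutant RFP and density less affected; inactive = any of these conditions unmet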
PAX8 inh HTS = lowers PAX8-driven luciferase in RMG-I cells; RMG-I TPO-luciferase reporter, SteadyGlo, 24 h; inhibition, % at 12.6 µM; hit rate 1.2% among 360,000; AID 652154;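 active = mean replicate inhibition at least 60% with every replicate also reaching 60%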;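 note: luciferase light reporting Pax8 driven TPO promoter activity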
LGR2 antag = inhibitors of bursicon-induced Drosophila LGR2 receptor cAMP signaling; HEK293 LGR2, CRE-luciferase, bursicon-stimulated, 4 h; inhibition, % at 9.99 µM; hit rate 0.35% among 380,000;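 active = drop in luminescence signal, shown as inhibition above about 50% in the replicate tests, limit read from the data, passing the limit was not always enough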;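 note: agonist challenge used bursicon conditioned medium at about half maximal strength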
A number is an active result; - = inactive; ? = inconclusive; . = not tested or not shown.

SMILES | PGC1a acetyl inh | SIRT5 inh | EWS-Fli block | rRNA inh HTS | PAX8 inh HTS | LGR2 antag
O=C(C[C@H]1C=C[C@@H](NC(=O)Nc2ccc(F)cc2)[C@H](CO)O1)NCc1cccc(F)c1 | - | - | - | - | . | -
COc1cc(NC(=O)NCc2ccco2)ccc1-c1ccc(NC(=O)NCc2ccco2)cc1OC | 47.8 | - | - | - | 67.3 | -
CCCc1nc(SCC(=O)N2CCc3ccccc3C2)c2ccccc2n1 | - | - | - | -27 | . | -
O=C(c1ccccn1)N1CC2(C1)[C@H](c1ccccc1)[C@@H](CO)N2Cc1cccnc1 | - | - | - | - | . | -
CCCNC(=O)Nc1ccc2c(c1)OC[C@H](C)N(S(C)(=O)=O)C[C@@H](C)[C@@H](OC)CN(C)C2=O | - | 15.5 | . | - | - | -
O=C(c1ccccc1)c1ccc(-c2ccc(O)cc2)cc1 | . | - | - | -28 | - | -
CC12CCC3C(CCC4CC(O)CCC43C)C1CC(O)C2 (centres undefined) | - | - | - | -28 | - | -
Cc1ccnn1CC(=O)N/N=C/c1c[nH]c2ccccc12 | - | - | - | -39.0 | - | -
O=C(NC(Cc1c[nH]c2ccccc12)C(=O)O)c1cccs1 (centres undefined) | - | - | - | - | - | -
CCCC(=O)N(Cc1cc(=O)[nH]c2ccccc12)c1ccc(OC)cc1 | . | - | - | - | - | -
CC1=C(C(=O)OC2CCCCCCC2)C(c2ccc(O)cc2)NC(=O)N1 (centres undefined) | - | - | - | -43 | . | -
CN(C)/C=N/c1ncc(C(=O)c2ccc(-c3ccccc3)cc2)s1 | - | - | - | -18 | - | -
Cc1cccc(Oc2coc3cc(OC(=O)c4cncc(Br)c4)ccc3c2=O)c1 | . | - | - | -17.5 | - | -
COc1ccc(N(C(=O)/C=C/C(=O)Nc2cc(C)on2)C(C(=O)NC2CCCC2)c2ccccc2C)cc1 (centres undefined) | . | - | - | - | 71 | -
C[C@H](CO)N1C[C@H](C)[C@@H](CN(C)Cc2ccc(C(=O)Nc3ccccc3N)cc2)Oc2c(NC(=O)c3nc4ccccc4s3)cccc2C1=O | - | - | - | - | . | -
Cc1ccc(S(=O)(=O)N(C)C[C@H]2Oc3ccc(NC(=O)Cn4cnnn4)cc3CC(=O)N([C@@H](C)CO)C[C@H]2C)cc1 | - | 34 | - | - | - | -
O=C(CCCc1ccccc1)Nc1cccc(C(=O)O)c1 | - | . | ? | - | - | 82
O=C(CSc1ccc(-c2ccccn2)nn1)N1CCCCC1 | . | 15.1 | - | - | - | -
COc1ccc(-c2cnc3c(c2)C(=O)N([C@H](C)CO)C[C@H](C)[C@H](CN(C)C(=O)C2CCCCC2)O3)cc1 | - | . | - | - | - | -
O=C(NCC(c1ccco1)N1CCOCC1)c1c(F)cccc1F (centres undefined) | - | 17 | - | - | - | -
COc1ccc2c3c(n(C)c2c1)[C@@H](CO)N(CC1CCOCC1)CC31CCN(Cc2nccs2)CC1 | . | - | - | - | . | -
CCOC(=O)Nc1sc(C)c(C)c1C(=O)OCC | . | . | - | -20 | - | -
COc1ccc(NC(=O)c2ccc3[nH]c(C)c(C)c3c2)c(OC)c1 | - | - | - | -14.7 | - | -
C[C@@H]1CN([C@@H](C)CO)C(=O)Cc2cc(NC(=O)Nc3ccc(F)cc3)ccc2O[C@@H]1CN(C)Cc1ccc(Cl)c(Cl)c1 | - | - | - | - | 81.4 | -
CCN(C(=O)CSc1nnc(-c2ccccc2)n1C)C1CCS(=O)(=O)C1 (centres undefined) | - | - | - | - | - | -
SMILES | PGC1a acetyl inh | SIRT5 inh | EWS-Fli block | rRNA inh HTS | PAX8 inh HTS | LGR2 antag
C[C@@H]1CN([C@H](C)CO)C(=O)CCCn2cc(nn2)CO[C@H]1CN(C)C(=O)Nc1ccc(-c2cccs2)cc1 | - | - | - | - | 82 | -
COc1cccc(CN2CCCCN3[C@H](CO)[C@@H](c4ccc(C#Cc5cccnc5)cc4)[C@@H]3C2)c1 | - | - | - | - | - | -
C[C@@H]1CN([C@H](C)CO)C(=O)c2cc(NS(=O)(=O)c3ccc(Cl)cc3)ccc2O[C@@H](C)CCCCO[C@H]1CN(C)S(=O)(=O)c1ccc(F)cc1 | - | - | - | - | 87.2 | -
COc1ccc(S(=O)(=O)N(C)C[C@@H]2Oc3ccc(NS(=O)(=O)c4cccs4)cc3CC(=O)N([C@H](C)CO)C[C@@H]2C)cc1 | - | - | - | - | . | -
CCOCCCn1c(SCc2nc3ccccc3s2)nc2ccccc2c1=O | . | - | - | . | - | ?
Cc1cnc(NC(=O)CSc2nnc(C)n2N)s1 | . | . | - | - | 130 | .
CCCC#Cc1ccc2c(c1)O[C@H](CN(C)C(=O)c1ccccc1)[C@@H](C)CN([C@@H](C)CO)S2(=O)=O | - | - | - | - | . | -
CCN(CC)CCCNc1nc2ccccc2c2[nH]c3ccc(OC)cc3c12 | . | . | ? | - | 99.4 | -
CCC(=O)N(C)C[C@H]1Oc2ncc(C3=CCCC3)cc2C(=O)N([C@@H](C)CO)C[C@H]1C | - | - | - | - | . | -
Cc1cc(C(=O)Nc2cccc3c2O[C@H](CN(C)Cc2ccc(C(=O)O)cc2)[C@H](C)CN([C@H](C)CO)C3=O)n(C)n1 | - | - | . | - | - | -
COc1ccc(S(=O)(=O)Nc2ccc3c(c2)C(=O)N([C@H](C)CO)C[C@@H](C)[C@H](CN(C)C(=O)Nc2ccc(C(F)(F)F)cc2)OCCCC[C@H](C)O3)cc1 | - | - | - | - | 76.9 | -
C[C@@H]1CN(C)C(=O)c2cccc(N)c2O[C@H]1CN(C)C(=O)OC(C)(C)C | . | . | . | - | . | .
O=C(COC(=O)COc1ccccc1F)Nc1ccc(Cl)cn1 | - | - | - | - | - | -
CCN1[C@@H]2c3ccc(-c4cccc(OC)c4)c(=O)n3C[C@H]1[C@H](CO)[C@H]2C(=O)N(C)C | . | - | - | - | . | -
CCCc1c(C(=O)NNc2ccccc2OC)cnn1-c1ccccc1 | . | - | - | -23.4 | - | -
C[C@@H]1CN([C@@H](C)CO)C(=O)c2cc(NC(=O)Nc3ccccc3)ccc2O[C@@H]1CN(C)Cc1ccc(Cl)c(Cl)c1 | - | . | - | - | . | -
COc1ccc2c3c([nH]c2c1)[C@@H](CO)N(C(=O)c1ccccn1)CC31CN(C(=O)C2CCCCC2)C1 | . | . | . | - | . | .
Cc1ccc([C@@H]2CC=C(C(=O)O)[C@H](c3ccc(C(C)(C)C)cc3)N2S(=O)(=O)c2ccc(C)cc2)cc1 | - | - | - | - | - | -
O=C(C[C@H]1CC[C@H]2[C@@H](COC[C@@H](O)CN2C(=O)Nc2cccc(Cl)c2)O1)NCCCN1CCOCC1 | - | - | - | - | - | -
C[C@H]1CN([C@@H](C)CO)C(=O)CCCn2cc(nn2)CO[C@@H]1CN(C)C(=O)Nc1ccc(-c2cccs2)cc1 | - | - | - | - | - | -
Cc1c(C(=O)N2CCN(c3ccccc3)CC2)oc2c1C(=O)CC(C)(C)C2 | . | - | - | -23.2 | - | -
CCc1ccc(C(=O)CN2C(=O)NC3(CCOc4ccccc43)C2=O)s1 (centres undefined) | - | - | - | . | - | .
C[C@@H]1CN([C@@H](C)CO)C(=O)c2cc(NS(=O)(=O)c3cccs3)ccc2O[C@H]1CN(C)C(=O)Nc1ccc(C(F)(F)F)cc1 | - | - | - | - | . | -
COc1ccc(NC(=O)CC2C(=O)N(Cc3cccs3)C(=S)N2C(C)C)cc1 (centres undefined) | - | 31 | - | - | - | -
